# Assay results as given in PubChem BioAssay AID624308 (National Center for Advancing Translational Sciences (NCATS), 2012).
# Inconclusive results are not listed. The source made the active and inactive calls. Calls come from the whole dose curve; as a rule, active = well fitted inhibition curve with a large enough effect; inconclusive = small, poorly fitted or top-dose-only effect; inactive = flat fitted curve, though single readings scatter.
# Molecular target: Peptidyl-prolyl cis-trans isomerase NIMA-interacting 1 (Homo sapiens) (UniProt Q13526)
# Sequence (Q13526 whole entry, looked up): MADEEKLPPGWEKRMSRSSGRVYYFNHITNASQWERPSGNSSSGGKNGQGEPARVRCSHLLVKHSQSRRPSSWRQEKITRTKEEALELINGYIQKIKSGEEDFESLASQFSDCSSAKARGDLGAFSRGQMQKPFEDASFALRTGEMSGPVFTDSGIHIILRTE
# Test: qHTS Assay to Find Inhibitors of Pin1: Hit Validation
# Details: Pin1 FP peptide displacement, HiFluor488 probe
# Text: The unique chemical properties of Pro allow for the adoption of two completely distinct amide bond conformations (cis and trans). Peptidyl-prolyl cis/trans isomerases (PPIases) are evolutionary conserved enzymes that catalyze cis/trans isomerization of peptidyl-prolyl peptide bonds. Distinct from all other PPIases such as cyclophilins and FK506-binding proteins (FKBPs), Pin1 binds a subset of phos.Ser/Thr-Pro-containing proteins using its protein-targeting WW domain and isomerizes only specific phos.Ser/Thr-Pro bonds, which cannot be effectively catalyzed by other known PPIases. […] The goal of this screen is to find small-molecule inhibitors of Pin1 using a fluorescence polarization competition assay. […]
# Pin1 (0.6 uM) was dispensed into black, solid 1536-well plates at 2 uL/well in 10 mM HEPES (pH 7.5), 10 mM NaCl, 0.01% Tween20, 1 mM DTT, and 1% glycerol. […] The plates were measured on a ViewLux plate reader for fluorescence polarization signal using a 480/20 nM nm excitation filter and 540/25 nM nm S and P emission filters with a 20 second exposure. The %Activity was determined from the corrected fluorescence polarization values. […] Concentration-response curves were fitted to the signals arising from the resulting fluorescence polarization. […] Keywords: Peptidyl prolyl isomerase, Pin1, fluorescence polarization, MLSMR, MLPCN, NIH Roadmap, qHTS, NCGC
smiles,measurement,value
Cc1cc2c(C(C)C)c(O)c(O)c(C=O)c2c(O)c1-c1c(C)cc2c(C(C)C)c(O)c(O)c(C=O)c2c1O,Potency,1690 nM (active)
